From PubChem BioAssay

Test: JC-1 mitochondrial potential readout, lung cancer cells – cell-based, A549, JC-1 fluorescence, basal, 24 h, 100 nL, profiling panel (AID 1138);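 further: A549 lung adenocarcinoma cells under basal conditions with no added stimulus; test concentration not given here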
Conditions: higher = more signal

| SMILES | z-score |
| --- | --- |
| COc1cc(NN2C(C(O)c3ccco3)C=CC3C(=O)N(c4ccccc4)C(=O)C32)cc(OC)c1OC (configuration not stated) | -0.16 |
| COC(=O)[C@@]1(Cc2ccc(OC)cc2)[C@H]2c3cc(C(=O)N(C)C)n(CCc4ccccn4)c3C[C@H]2CN1C(=O)c1ccccc1 | -0.267 |
| O=C(NC1CC1)[C@@H]1c2ccccc2C(=O)N(Cc2ccccc2Cl)[C@H]1c1ccc(CO)cc1 | 3.13 |
| COC(=O)[C@@]1(Cc2ccc(F)cc2)[C@H]2c3cc(C(=O)N(C)C)n(Cc4ccccc4)c3C[C@H]2CN1C(=O)c1ccccc1 | 0.906 |
| O=C1C2C=CC(C(O)CCc3ccccc3)N(Nc3ccccc3F)C2C(=O)N1c1ccccc1 (configuration not stated) | 0.00533 |
| C=C[C@H](CO[Si](CC)(CC)CC)N(Cc1ccc(OC(C)=O)c(OC)c1)S(=O)(=O)c1ccc(Br)cc1 | -0.202 |
| O=C1O[C@@H](c2ccccc2)[C@@H](c2ccccc2)N2[C@@H](c3ccccc3OCCO)[C@]3(C(=O)Nc4ccc(C#CC5=CCCCC5)cc43)[C@@H](C(=O)N3CCCCCCC3)[C@H]12 | -0.489 |
| CCOC(=O)[C@H]1C/C=C/C[C@H](C(=O)OCC)C(=O)O[C@H]2[C@@H](OC)O[C@H](CO)[C@@H](OC(=O)c3c(OC)cccc3OC)[C@@H]2OC1=O | -0.927 |
| CCC(CC)C(O)C1C=CC2C(=O)NC(=O)C2N1Nc1ccc(Cl)cc1Cl (configuration not stated) | -0.00434 |
| CCOC(=O)C[C@H]1[C@H](OC(=O)c2ccc(C(=O)c3ccccc3)cc2)[C@@H](NC(=O)c2ccc3ccccc3c2)c2cc(OCCCO)ccc2N1C(=O)Cc1ccc(OC)cc1 | 0.826 |
| COC(=O)[C@@]1(CCC(=O)OC(C)(C)C)N=C(c2ccc(OCCCO)cc2)O[C@H]1c1ccccc1N=[N+]=[N-] | 1.01 |
| COC(=O)[C@@]1(Cc2ccc(OC)cc2)[C@H]2c3cc(C(=O)N(C)C)n(Cc4ccccn4)c3C[C@H]2CN1C(=O)c1ccccc1 | 0.332 |
| CCCC[C@@H]1C[C@H]1[C@@H](NC(=O)c1ccccc1)c1ccc(C(=O)OC)cc1 | 0.348 |
| CCCCCCc1nc(-c2ccc(OC)nc2)cc2c1[Si](C(C)C)(C(C)C)O[C@H]2c1ccccc1 | -0.959 |
| COC(=O)C(CC#Cc1ccc2c(c1)[C@]1(C(=O)N2)[C@H](C(=O)Nc2nc3ccccc3s2)[C@H]2C(=O)O[C@H](c3ccccc3)[C@H](c3ccccc3)N2[C@@H]1c1ccccc1OCCO)C(=O)OC | -2.25 |
| CN(C)C(=O)[C@@]1(CCS(=O)(=O)c2ccccc2)COC(c2ccc(OCCCO)cc2)=N1 | -0.572 |
| COc1ccc(C#Cc2ccc3c(c2)[C@]2(C(=O)N3)[C@H](C(=O)Nc3nc4ccccc4s3)[C@H]3C(=O)O[C@H](c4ccccc4)[C@H](c4ccccc4)N3[C@@H]2c2ccc(O)cc2)cc1 | -2.22 |
| C=C(CC1([C@@H](NP(=O)(c2ccccc2)c2ccccc2)[C@H]2C[C@@H]2CCCC)CC1)c1ccccc1 | -0.0757 |
| C=CCN1C(=O)[C@@]2(CC=C)N=C(c3ccc(OCCCO)cc3)O[C@H]2c2ccccc21 | 2.66 |
| CCCC[C@@H]1C[C@H]1[C@@H](NC(=O)c1ccco1)c1ccc(-c2ccccc2)cc1 | -1.12 |
| C=C(C)[C@@H]1CC=C(C(O)C2C=CC3C(=O)N(C)C(=O)C3N2Nc2ccccc2)CC1 (some centres not stated) | 0.54 |
| O=C1C2C=CC(C(O)Cc3ccccc3)N(n3cnnc3)C2C(=O)N1Cc1ccccc1 (configuration not stated) | -1.48 |
| C=C(COC)/C(=C/C[C@@H](OC(C)=O)c1ccc(OCCO)cc1)c1cnc2ccccc2c1 | 0.379 |
| COCCOC(=O)N1C(=O)[C@@]2(c3cc(C#CCNC(N)=O)ccc31)[C@H](C(=O)N1CCN(c3ncccn3)CC1)[C@H]1C(=O)O[C@H](c3ccccc3)[C@H](c3ccccc3)N1[C@@H]2c1ccc(OCCO)cc1 | -1.25 |
| C=CCOC(=O)[C@@H]1[C@H]2C(=O)O[C@H](c3ccccc3)[C@H](c3ccccc3)N2[C@H](c2ccc(OCCOC(=O)[C@@H]3C[C@@H]4C(=O)NCC(=O)N4[C@@H]3c3ccc(O)cc3)cc2)[C@@]12C(=O)Nc1ccc(I)cc12 | -1.73 |
| CC#CC(=O)Oc1ccccc1C=CC(=O)OCC | -1.04 |
| CCCC[C@@H]1C[C@H]1[C@@H](NC(=O)c1ccco1)c1ccccc1C(F)(F)F | -0.914 |
